Measurements from PubChem BioAssay (EPA / NIEHS).
Results filed as inconclusive are left out. The source made the active and inactive calls. Rule for the calls, unless noted: active = hit-call score of the fitted dose curve at least 0.9, where 1 is the maximum; inactive = score below 0.9.

Assays:
[1] = molecular target: Oxysterols receptor LXR-beta (Homo sapiens) (UniProt P55055); experiment: ATG_LXRb_TRANS: Attagene TRANS-FACTORIAL HepG2 Assay for human Liver X Receptor beta (LXRb) (AID 2282981; active = hit-call score of the fitted dose curve at least 0.9, where 1 is the maximum); conditions: HepG2 Attagene TRANS GAL4-LXRb reporter, mRNA
Chain of Oxysterols receptor LXR-beta (Homo sapiens) (P55055 whole entry, looked up, the tested form may be a part): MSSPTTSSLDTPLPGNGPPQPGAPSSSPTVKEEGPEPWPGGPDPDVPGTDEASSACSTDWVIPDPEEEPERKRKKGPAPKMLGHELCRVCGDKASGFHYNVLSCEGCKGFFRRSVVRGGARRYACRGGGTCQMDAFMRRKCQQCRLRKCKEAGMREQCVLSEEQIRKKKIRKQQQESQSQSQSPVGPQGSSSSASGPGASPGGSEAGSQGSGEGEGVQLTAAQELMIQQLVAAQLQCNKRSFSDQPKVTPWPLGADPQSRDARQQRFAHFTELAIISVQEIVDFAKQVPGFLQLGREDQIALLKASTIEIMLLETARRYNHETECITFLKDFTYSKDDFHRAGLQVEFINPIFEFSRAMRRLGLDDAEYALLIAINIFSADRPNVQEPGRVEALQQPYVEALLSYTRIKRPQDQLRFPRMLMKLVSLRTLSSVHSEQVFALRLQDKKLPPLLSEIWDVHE
How it was run: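 Liver-derived HepG2 cells transfected with Gal4-responsive reporters were dosed for 24 h. Activation was scored as rise in reporter mRNA, by RT-PCR and capillary electrophoresis, above DMSO baseline.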

[2] = molecular target: Hepatocyte nuclear factor 4-alpha (Homo sapiens) (UniProt P41235); experiment: ATG_HNF4a_TRANS: Attagene TRANS-FACTORIAL HepG2 Assay for human Hepatocyte Nuclear Factor 4 alpha (HNF4a) (AID 2282982; active = hit-call score of the fitted dose curve at least 0.9, where 1 is the maximum); conditions: HepG2 HNF4a transactivation reporter, mRNA readout
Chain of Hepatocyte nuclear factor 4-alpha (Homo sapiens) (P41235 whole entry, looked up, the tested form may be a part): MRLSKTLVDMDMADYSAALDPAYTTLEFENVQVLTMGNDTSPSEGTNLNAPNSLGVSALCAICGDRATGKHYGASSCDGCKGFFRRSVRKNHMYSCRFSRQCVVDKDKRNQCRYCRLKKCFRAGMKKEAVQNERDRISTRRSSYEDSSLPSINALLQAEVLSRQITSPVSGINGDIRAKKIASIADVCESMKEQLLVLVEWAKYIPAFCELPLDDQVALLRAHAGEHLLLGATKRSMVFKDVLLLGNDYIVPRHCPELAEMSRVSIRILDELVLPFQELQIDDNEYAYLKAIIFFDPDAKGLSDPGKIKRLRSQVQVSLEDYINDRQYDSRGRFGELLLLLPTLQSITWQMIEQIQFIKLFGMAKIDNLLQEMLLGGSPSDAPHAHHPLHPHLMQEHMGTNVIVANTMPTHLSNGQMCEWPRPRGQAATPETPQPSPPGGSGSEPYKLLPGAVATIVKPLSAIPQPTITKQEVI
How it was run: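 Using HepG2 liver cells transfected with GAL4-UAS reporter units, chemical-induced mRNA increases were assessed after 24 hours. Fluorescent RT-PCR fragments were separated by capillary electrophoresis and compared with DMSO negative controls.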

[3] = ATG_M_06_TRANS: Attagene TRANS-FACTORIAL HepG2 Assay for M06 Transcription Factor (Internal Marker) (AID 2282983; active = hit-call score of the fitted dose curve at least 0.9, where 1 is the maximum); conditions: HepG2 Attagene TRANS M06 internal marker reporter
How it was run: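 mRNA levels of a reporter transcript, quantified as FAM fluorescence on capillary electrophoresis, served as readout. HepG2 cells expressing exogenous GAL4-chimera reporter constructs were exposed for 24 h. Gain of signal over DMSO was evaluated.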

[4] = ATG_M_32_TRANS: Attagene TRANS-FACTORIAL HepG2 Assay for M32 Transcription Factor (Internal Marker) (AID 2282984; active = hit-call score of the fitted dose curve at least 0.9, where 1 is the maximum;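 note: transcript level of a background control reporter unit measured by RT-PCR and capillary electrophoresis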); conditions: HepG2 Attagene TRANS M32 internal marker reporter
How it was run: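 Fluorescence-detected mRNA induction, HepG2 liver cells, 24 h after dosing. Multiple GAL4-UAS reporter units introduced by transient transfection; background-control endpoint analysed for gain of signal against DMSO.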

[5] = molecular target: Nuclear receptor subfamily 4 group A member 2 (Homo sapiens) (UniProt P43354); experiment: ATG_NURR1_TRANS: Attagene TRANS-FACTORIAL HepG2 Assay for human Nuclear Receptor Related Protein 1 (NURR1) (AID 2282985; active = hit-call score of the fitted dose curve at least 0.9, where 1 is the maximum); conditions: HepG2 Attagene TRANS reporter, mRNA readout
Chain of Nuclear receptor subfamily 4 group A member 2 (Homo sapiens) (P43354 whole entry, looked up, the tested form may be a part): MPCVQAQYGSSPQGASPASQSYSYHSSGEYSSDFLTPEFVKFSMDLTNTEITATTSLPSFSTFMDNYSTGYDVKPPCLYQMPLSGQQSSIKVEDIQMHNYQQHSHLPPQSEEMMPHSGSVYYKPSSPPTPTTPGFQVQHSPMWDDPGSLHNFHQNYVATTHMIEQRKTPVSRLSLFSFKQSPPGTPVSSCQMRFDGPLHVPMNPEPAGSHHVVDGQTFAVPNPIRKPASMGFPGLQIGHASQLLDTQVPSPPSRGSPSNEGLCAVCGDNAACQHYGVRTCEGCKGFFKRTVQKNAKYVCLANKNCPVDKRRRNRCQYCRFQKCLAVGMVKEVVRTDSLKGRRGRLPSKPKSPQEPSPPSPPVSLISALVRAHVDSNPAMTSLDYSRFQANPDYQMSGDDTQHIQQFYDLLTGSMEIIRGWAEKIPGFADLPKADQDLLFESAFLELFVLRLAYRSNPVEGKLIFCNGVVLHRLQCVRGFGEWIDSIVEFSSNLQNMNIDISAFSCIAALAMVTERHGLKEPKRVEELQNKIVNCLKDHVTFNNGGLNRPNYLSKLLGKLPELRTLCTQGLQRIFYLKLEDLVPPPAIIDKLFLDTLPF
How it was run: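 Chimeric NR-Gal4 proteins were expressed in human HepG2 cells bearing GAL4-UAS reporter units, and induced reporter mRNA was quantified 24 h post-dosing by RT-PCR and capillary electrophoresis.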

[6] = molecular target: Transcriptional activator Myb (Homo sapiens) (UniProt P10242); experiment: ATG_Myb_CIS: Attagene CIS-FACTORIAL HepG2 Assay for human Myeloblastosis (Myb) Proto-Oncogene Transcription Factor (AID 2282986); conditions: HepG2 Attagene CIS-FACTORIAL Myb reporter transcription; actives raise or lower the signal
Chain of Transcriptional activator Myb (Homo sapiens) (P10242 whole entry, looked up): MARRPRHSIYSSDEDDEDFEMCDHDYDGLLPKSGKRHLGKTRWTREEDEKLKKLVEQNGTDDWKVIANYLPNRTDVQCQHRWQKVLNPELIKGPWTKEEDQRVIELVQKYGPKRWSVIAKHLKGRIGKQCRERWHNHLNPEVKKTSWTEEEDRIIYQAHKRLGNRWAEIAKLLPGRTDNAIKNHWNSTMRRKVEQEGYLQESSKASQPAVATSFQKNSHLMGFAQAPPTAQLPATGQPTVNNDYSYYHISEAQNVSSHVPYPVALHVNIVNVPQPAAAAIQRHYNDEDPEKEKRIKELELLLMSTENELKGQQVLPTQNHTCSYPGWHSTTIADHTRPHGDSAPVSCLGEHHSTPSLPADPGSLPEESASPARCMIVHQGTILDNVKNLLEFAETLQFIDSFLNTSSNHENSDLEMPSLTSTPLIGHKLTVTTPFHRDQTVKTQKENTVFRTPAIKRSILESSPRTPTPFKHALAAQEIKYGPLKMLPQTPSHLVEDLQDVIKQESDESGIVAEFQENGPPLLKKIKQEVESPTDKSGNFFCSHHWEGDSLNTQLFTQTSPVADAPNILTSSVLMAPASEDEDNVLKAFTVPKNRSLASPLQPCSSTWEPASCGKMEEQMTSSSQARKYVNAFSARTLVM
How it was run: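 HepG2 cells were transiently transfected with cis-regulated multiple reporter transcription units reflecting endogenous Myb activity, then exposed to compound for 24 hours. Reporter mRNA was measured by RT-PCR with capillary electrophoresis; bidirectional fitting versus DMSO baseline.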

[7] = molecular target: Nuclear respiratory factor 1 (Homo sapiens) (UniProt Q16656); experiment: ATG_NRF1_CIS: Attagene CIS-FACTORIAL HepG2 Assay for human Nuclear Respiratory Factor 1 (NRF1) Orphan Gene (AID 2282987); conditions: HepG2 NRF1 cis-element reporter, Attagene multiplex; actives raise or lower the signal
Chain of Nuclear respiratory factor 1 (Homo sapiens) (Q16656 whole entry, looked up): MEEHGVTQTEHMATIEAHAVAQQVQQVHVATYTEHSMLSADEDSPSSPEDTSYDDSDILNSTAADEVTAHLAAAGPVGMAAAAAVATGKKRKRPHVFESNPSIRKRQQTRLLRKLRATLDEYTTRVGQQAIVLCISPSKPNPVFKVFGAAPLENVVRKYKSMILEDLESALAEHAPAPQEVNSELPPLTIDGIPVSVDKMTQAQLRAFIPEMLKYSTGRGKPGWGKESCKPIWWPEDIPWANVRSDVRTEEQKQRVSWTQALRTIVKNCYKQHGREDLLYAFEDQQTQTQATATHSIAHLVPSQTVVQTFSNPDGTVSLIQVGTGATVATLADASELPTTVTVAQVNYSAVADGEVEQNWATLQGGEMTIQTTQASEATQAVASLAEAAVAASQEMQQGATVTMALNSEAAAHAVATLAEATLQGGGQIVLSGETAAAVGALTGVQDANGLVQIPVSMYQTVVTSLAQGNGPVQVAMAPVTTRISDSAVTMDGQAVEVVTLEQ
How it was run: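 HepG2 cells transiently transfected with multiple reporter transcription units under cis-regulatory promoter control, so endogenous transcription-factor activity is read. After 24 h compound exposure, reporter mRNA quantified by RT-PCR, fluorescent labelling, HpaI digestion and capillary electrophoresis; bidirectional fitting versus DMSO.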

[8] = ATG_NFI_CIS: Attagene CIS-FACTORIAL HepG2 Assay for human Nuclear Factor I (NFI) (AID 2282989); conditions: HepG2 cis-regulatory reporter, NFI response element transcription; actives raise or lower the signal
How it was run: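 Read-out: reporter mRNA via RT-PCR plus capillary electrophoresis with fluorescence detection. Transiently transfected HepG2 (endogenous TF activity on cis promoters), 24 h compound exposure; gain or loss of signal fitted against DMSO.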

[9] = molecular target: Myc proto-oncogene protein (Homo sapiens) (UniProt P01106); experiment: ATG_Myc_CIS: Attagene CIS-FACTORIAL HepG2 Assay for human Myelocytomatosis (Myc) Proto-Oncogene Transcription Factor (AID 2282990); conditions: HepG2, Attagene cis-reporter transcription factor activity; actives raise or lower the signal
Chain of Myc proto-oncogene protein (Homo sapiens) (P01106 whole entry, looked up): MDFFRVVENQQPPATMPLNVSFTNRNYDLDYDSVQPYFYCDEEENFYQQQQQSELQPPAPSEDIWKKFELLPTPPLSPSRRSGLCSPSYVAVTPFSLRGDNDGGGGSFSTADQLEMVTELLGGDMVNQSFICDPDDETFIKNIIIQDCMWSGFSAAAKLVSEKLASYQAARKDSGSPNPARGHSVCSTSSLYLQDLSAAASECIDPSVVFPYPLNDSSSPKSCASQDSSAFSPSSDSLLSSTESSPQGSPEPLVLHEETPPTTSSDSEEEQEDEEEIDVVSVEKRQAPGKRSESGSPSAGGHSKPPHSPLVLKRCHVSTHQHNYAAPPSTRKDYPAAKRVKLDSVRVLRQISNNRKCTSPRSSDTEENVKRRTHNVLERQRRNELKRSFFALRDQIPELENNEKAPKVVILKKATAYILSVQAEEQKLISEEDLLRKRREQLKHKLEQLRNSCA
How it was run: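 DMSO-normalised, bidirectionally fitted reporter mRNA signal. HepG2 cells transfected with cis reporter constructs, treated 24 h; transcripts detected by RT-PCR, 6-FAM primer extension and CE.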

[10] = ATG_Oct_MLP_CIS: Attagene CIS-FACTORIAL HepG2 Assay for human Octamer-Binding Transcription Factor (Oct) (AID 2282993); conditions: HepG2 Attagene cis-factorial Oct reporter, mRNA; actives raise or lower the signal
How it was run: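 Read-out: reporter mRNA via RT-PCR plus capillary electrophoresis of 6-FAM-labelled fragments. Transiently transfected HepG2, 24 h exposure, endogenous TF activity on cis elements. Gain or loss of signal fitted relative to DMSO.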

[11] = molecular target: Cellular tumor antigen p53 (Homo sapiens) (UniProt P04637); experiment: ATG_p53_CIS: Attagene CIS-FACTORIAL HepG2 Assay for human p53 Transcription Factor (AID 2282994); conditions: HepG2 p53 cis-element reporter, Attagene mRNA; actives raise or lower the signal
Chain of Cellular tumor antigen p53 (Homo sapiens) (P04637 whole entry, looked up): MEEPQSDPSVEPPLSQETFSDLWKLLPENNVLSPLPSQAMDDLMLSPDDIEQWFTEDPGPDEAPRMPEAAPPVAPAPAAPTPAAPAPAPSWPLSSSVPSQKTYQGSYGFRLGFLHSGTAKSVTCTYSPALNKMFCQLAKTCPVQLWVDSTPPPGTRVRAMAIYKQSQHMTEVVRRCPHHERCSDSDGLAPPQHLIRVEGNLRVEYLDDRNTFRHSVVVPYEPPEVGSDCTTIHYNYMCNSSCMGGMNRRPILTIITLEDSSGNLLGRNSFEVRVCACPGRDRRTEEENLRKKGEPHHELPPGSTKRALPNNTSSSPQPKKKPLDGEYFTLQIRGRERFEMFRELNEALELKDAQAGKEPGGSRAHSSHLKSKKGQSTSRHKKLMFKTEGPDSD
How it was run: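 Endogenous p53 activity read in transiently transfected HepG2 from a cis-element-driven reporter transcript after 24 h exposure. RNA reverse-transcribed, PCR-amplified, fluorescently labelled and sized by capillary electrophoresis; gain or loss fitted against DMSO baseline.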

[12] = BSK_3C_TissueFactor: BioMAP Diversity Plus: 3C Assay for Tissue Factor Biomarker Activity (AID 2282997); conditions: BioMAP 3C HUVEC, tissue factor biomarker readout; actives raise or lower the signal
How it was run: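 Tissue Factor measured by ELISA, 24 h after treatment of primary HUVEC in the BioMAP 3C setting.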

[13] = BSK_3C_uPAR: BioMAP Diversity Plus: 3C Assay for Urokinase-type plasminogen activator receptor (uPAR) Biomarker Activity (AID 2282998); conditions: BioMAP 3C HUVEC, uPAR biomarker ELISA; actives raise or lower the signal
How it was run: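 HUVEC primary cells; 24 h post-dose; uPAR by ELISA; gain or loss of signal fitted bidirectionally vs DMSO baseline.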

[14] = BSK_3C_VCAM1: BioMAP Diversity Plus: 3C Assay for Vascular cell adhesion molecule 1 (VCAM1) Biomarker Activity (AID 2282999); conditions: BioMAP 3C HUVEC, VCAM1 ELISA, cytokine-stimulated; actives raise or lower the signal
How it was run: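 Vascular primary endothelium (human umbilical vein) was exposed to chemicals and assayed 24 h later. VCAM-1 levels came from ELISA, with DMSO serving as baseline for bidirectional fitting.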

[15] = BSK_4H_Eotaxin3: BioMAP Diversity Plus: 4H Assay for Eotaxin 3 Biomarker Activity (AID 2283000); conditions: primary human endothelial cells (HUVEC); actives raise or lower the signal
How it was run: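 Eotaxin-3 (CCL26) levels were measured by ELISA in HUVEC primary cultures 24 h post-dosing. Gain or loss of signal was fitted in both directions, with DMSO serving as baseline and negative control.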

[16] = molecular target: Oxysterols receptor LXR-alpha (Homo sapiens) (UniProt Q13133); experiment: ATG_LXRa_TRANS: Attagene TRANS-FACTORIAL HepG2 Assay for human Liver X Receptor alpha (LXRa) (AID 2282980; active = hit-call score of the fitted dose curve at least 0.9, where 1 is the maximum); conditions: HepG2 Attagene TRANS reporter, LXRa transactivation
Chain of Oxysterols receptor LXR-alpha (Homo sapiens) (Q13133 whole entry, looked up, the tested form may be a part): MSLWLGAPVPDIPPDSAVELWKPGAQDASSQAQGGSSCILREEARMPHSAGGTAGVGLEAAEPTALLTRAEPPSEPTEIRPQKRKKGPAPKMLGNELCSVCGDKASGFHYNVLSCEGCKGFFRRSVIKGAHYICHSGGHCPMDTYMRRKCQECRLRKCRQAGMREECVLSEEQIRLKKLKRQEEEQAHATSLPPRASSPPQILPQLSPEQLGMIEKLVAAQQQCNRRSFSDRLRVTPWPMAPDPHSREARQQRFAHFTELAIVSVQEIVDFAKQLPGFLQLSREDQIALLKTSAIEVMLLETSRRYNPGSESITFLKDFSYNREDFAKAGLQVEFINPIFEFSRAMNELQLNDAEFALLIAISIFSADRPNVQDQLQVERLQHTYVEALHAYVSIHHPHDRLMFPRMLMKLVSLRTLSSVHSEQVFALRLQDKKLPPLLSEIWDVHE
How it was run: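 HepG2 cells transiently transfected with GAL4-UAS reporter units for chimeric NR-Gal4 proteins, exposed to chemicals for 24 h. Reporter mRNA quantified by RT-PCR and capillary electrophoresis; gain of signal fitted relative to DMSO.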

[17] = ATG_NRF2_ARE_CIS: Attagene CIS-FACTORIAL HepG2 Assay for human Nuclear Factor Erythroid 2 Related Factor 2 (NFR2) response to Antioxidant Response Elements (ARE) (AID 2282992); conditions: HepG2 Attagene ARE/NRF2 reporter, transcription factor activity; actives raise or lower the signal
How it was run: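 Endogenous transcription factor activity read out as reporter transcript levels (RT-PCR plus capillary electrophoresis, fluorescence) in transiently transfected HepG2 cells. Measured at 24 h after dosing; gain or loss of signal fitted versus DMSO.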

[18] = ATG_NF_kB_CIS: Attagene CIS-FACTORIAL HepG2 Assay for human Nuclear Factor Kappa B (NF-kB) (AID 2282991); conditions: HepG2 Attagene cis-factorial NF-kB reporter mRNA; actives raise or lower the signal
How it was run: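 HepG2 cells transiently transfected with multiplexed cis-element reporter units measuring endogenous transcription factor activity; reporter mRNA read 24 h after dosing by RT-PCR, fluorescent labelling, HpaI digestion and capillary electrophoresis. Bidirectional fit against DMSO baseline.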

Measured: AC50

C=CCOC(Cn1ccnc1)c1ccc(Cl)cc1Cl (stereo not drawn)
active: [9] 75.3 µM | [10] 3.55 µM
not listed: [16] | [17] | [18]
inactive: all other assays above

CCOC(=O)C(C)Oc1ccc(Oc2cnc3cc(Cl)ccc3n2)cc1 (stereo not drawn)
not listed: [2] | [3] | [4] | [5] | [9] | [11] | [18]
inactive: all other assays above

CCCCC(CC)CN1C(=O)C2C3C=CC(C3)C2C1=O (stereo not drawn)
active: [17] 16.7 µM | [10] 17.4 µM | [13] 32.2 µM
not listed: [3] | [5]
inactive: all other assays above

S=C([S-])NCCNC(=S)[S-].[Mn+2]
active: [15] 26.8 µM
not listed: [4] | [5] | [9] | [11] | [18]
inactive: all other assays above

CCOC(=O)C(C)Oc1ccc(Oc2nc3ccc(Cl)cc3o2)cc1 (stereo not drawn)
active: [13] 13 µM
not listed: [3] | [4] | [5] | [9]
inactive: all other assays above

COC(=O)c1ccccc1S(=O)(=O)NC(=O)Nc1nc(OC(F)F)cc(OC(F)F)n1
not listed: [3] | [5] | [16] | [17]
inactive: all other assays above

CCOC(=O)COc1cc(-n2ncc(C(F)(F)F)c(C)c2=O)c(F)cc1Cl
not listed: [2] | [4] | [5] | [18]
inactive: all other assays above

O=C(Nc1ccc([N+](=O)[O-])cc1Cl)c1cc(Cl)ccc1O
active: [18] 1.17 µM | [17] 0.544 µM | [10] 0.7 µM | [11] 0.7 µM | [13] 0.145 µM | [14] 0.189 µM | [15] 0.148 µM
not listed: [3] | [4] | [5] | [9]
inactive: all other assays above

CC1(C)C(C=C(Cl)Cl)C1C(=O)OCc1cccc(Oc2ccccc2)c1 (stereo not drawn)
not listed: [3] | [4] | [9] | [17] | [18]
inactive: all other assays above

CCN(Cc1c(F)cccc1Cl)c1c([N+](=O)[O-])cc(C(F)(F)F)cc1[N+](=O)[O-]
active: [13] 12 µM
not listed: [3] | [5] | [9] | [16] | [17]
inactive: all other assays above

COc1c(Cl)ccc(Cl)c1C(=O)O
not listed: [2] | [3] | [4] | [5] | [11] | [18]
inactive: all other assays above

CCOC(=O)[C@H](C)Oc1ccc(Oc2nc3ccc(Cl)cc3o2)cc1
active: [1] 50 µM
not listed: [3] | [4] | [5] | [9] | [17]
inactive: all other assays above

C#CCOC(=O)[C@@H](C)Oc1ccc(Oc2ncc(Cl)cc2F)cc1
active: [1] 1.16 µM
not listed: [2] | [4] | [5] | [9] | [17] | [18]
inactive: all other assays above

COC(=O)c1cccc(C)c1S(=O)(=O)NC(=O)Nc1nc(OCC(F)(F)F)nc(N(C)C)n1
active: [17] 30.9 µM
not listed: [2] | [3] | [5] | [9]
inactive: all other assays above

CCCCC(CC)COC(=O)c1ccccc1C(=O)O (stereo not drawn)
active: [17] 21.9 µM
not listed: [2] | [5] | [9] | [18]
inactive: all other assays above

CCCCOC(=O)C(C)Oc1ccc(Oc2ccc(C(F)(F)F)cn2)cc1 (stereo not drawn)
not listed: [3] | [5] | [9] | [17]
inactive: all other assays above

CCCCCOC(=O)COc1cc(N2C(=O)C3=C(CCCC3)C2=O)c(F)cc1Cl
active: [17] 20.7 µM | [14] 26.5 µM
not listed: [1] | [3] | [5] | [9] | [11] | [18]
inactive: all other assays above
